Shown are actives, neighbours in structure and some others; about 32% of the full set was active somewhere.
CYP2C9 inh = inhibitors of human CYP2C9 | P11712 | CYP2C9 Supersomes, luciferin-H conversion, luminescence | inhibition, % at 5 µM | 20% of 96,000 active | AID 777;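 active = blocking of liver enzyme CYP2C9 beyond about 50% at 5 µM, limit read from the data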
Target sequence (P11712 whole entry, looked up): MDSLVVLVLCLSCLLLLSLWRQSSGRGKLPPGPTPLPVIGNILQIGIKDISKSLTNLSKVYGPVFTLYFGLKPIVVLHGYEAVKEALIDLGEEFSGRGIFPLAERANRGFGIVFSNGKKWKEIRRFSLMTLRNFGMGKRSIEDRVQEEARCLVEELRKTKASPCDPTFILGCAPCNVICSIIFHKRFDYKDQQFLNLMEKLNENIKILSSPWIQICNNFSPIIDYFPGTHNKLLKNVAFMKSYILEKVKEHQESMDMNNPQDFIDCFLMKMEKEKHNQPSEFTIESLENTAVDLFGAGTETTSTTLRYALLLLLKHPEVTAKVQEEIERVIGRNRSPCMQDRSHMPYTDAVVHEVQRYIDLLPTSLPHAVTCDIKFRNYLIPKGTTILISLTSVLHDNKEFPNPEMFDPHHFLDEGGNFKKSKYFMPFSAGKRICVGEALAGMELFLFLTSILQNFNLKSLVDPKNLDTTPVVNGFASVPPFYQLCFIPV
CYP2C19 inhib = human CYP2C19 inhibition. P33261. CYP2C19 Supersomes, luciferin-H EGE luminescence, 30 min. inhibition, % at 5 µM. 21% of 96,000 active;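 active = CYP2C19 inhibition above a set limit at 5 µM in the primary screen, cut at about 50% in these data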;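 also: plate controls were negative control wells for no effect and 2.5 mM tranylcypromine positive control for full effect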
PostGolgi ctrl = growth of the yeast control strain, post-Golgi counter-screen. efflux-deficient yeast background strain, growth absorbance A615, 16 h. inhibition, % at 10 µM. 5% of 98,000 active. AID 738
CYP2C19 activ = cytochrome P450 2C19 (human) activation. recombinant CYP2C19, luciferin-H EGE luminescence; active compounds read high; 0 = fully inhibited enzyme, 1 = untreated enzyme. activation factor at 5 µM. 96,000 tested, under 10 active. AID 1025;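 active = activation factor of at least 2 at 5 µM in the primary screen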;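 also: 0 = wells with 2.5 mM tranylcypromine and 1 = vehicle-only wells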
CYP2C9 act = activators of human CYP2C9 | P11712 | activation factor at 5 µM | AID 1024 | 1.4% of 96,000 active | recombinant CYP2C9, luciferin-H conversion, luminescence; active compounds read high; factor 1 = untreated enzyme, 0 = blocked;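 active = activation factor of 2 or more for CYP2C9 at a 5 µM dose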;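 also: 0 = sulfaphenazole-blocked wells and 1 = vehicle-only wells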
PostGolgi yeast = growth inhibition of a yeast mutant, post-Golgi transport screen. post-Golgi transport phenotypic cell assay. inhibition, % at 10 µM. 0.9% of 98,000 active. AID 739;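 also: yeast cells grown in 1536-well plates; yeast grown about 18 h at 30C before absorbance read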
* = called active by the depositor; . = no result given. Rule as the data show it, unless noted: active = inhibition above about 30%; inactive = the rest.

SMILES	CYP2C9 inh	CYP2C19 inhib	PostGolgi ctrl	CYP2C19 activ	CYP2C9 act	PostGolgi yeast
C=CCC1(CN2CCCCCC2=O)C(=O)NC(=O)NC1=O	-3	0	-5	1	1	6
CCOP(=O)(C#CC(C)(C)C)C1(O)CCCCC1 (configuration not stated)	-10	-14	3	1.1	1.1	-5
CCOP(=S)(OCC)SCC(=O)NC(C(=O)O)C(C)C (configuration not stated)	92*	7	6	0.9	0.1	0
CCOC(=O)c1c(/N=C/c2c(O)n(-c3ccc(F)cc3)c(=S)[nH]c2=O)sc2c1CCCC2	37	-10	10	1.1	0.6	-2
Cc1ccc(OCC(=O)NCCN2CCN(C(=O)COc3ccc(C)cc3)CC2)cc1	38	37	0	0.6	0.6	7
CC(O)(CS(=O)(=O)c1cccc(C(F)(F)F)c1)C(=O)Nc1ccc(C(F)(F)F)cc1 (configuration not stated)	47	83*	-1	0.2	0.5	-3
CCC1CCCCN1P(=O)(c1ccc(C)o1)C(C)(C)C (configuration not stated)	-4	1	-8	1	1	4
COc1cc(CN2CCN(c3cc(C)ccc3C)CC2)ccc1O	33	56*	2	0.4	0.7	-2
CC(C)C12CN3CC(C(C)C)(CN(C1)C3c1cccnc1)C2=O (configuration not stated)	1	48	4	0.5	1	2
Fc1ccc2c(c1)nnn2C1CCN(Cc2nnnn2CCc2ccccc2)CC1	95*	78*	-8	0.2	0.1	4
O[C@H]1C2CCC1C(N1CCCCC1)CC2 (some centres not stated)	-6	-11	-4	1.1	1.1	7
O=P(C(c1c[nH]c2ccccc12)N1CCOCC1)(N1CCOCC1)N1CCOCC1 (configuration not stated)	75*	-10	-2	1.1	0.2	-1
CCOC(=O)c1ccc(NC(=O)c2c(O)[nH]c(=O)[nH]c2=O)cc1	12	12	7	0.9	0.9	-2
COC(=O)CC1NC2CCCCC2NC1=O (configuration not stated)	-8	-10	7	1.1	1.1	1
COc1ccc(Br)cc1CN1CCN(CCO)CC1	26	28	21	0.7	0.7	11
O=C(c1ccccc1)c1cn(CC(=O)N2CCCc3ccccc32)c2ccccc12	74*	42	9	0.6	0.3	13
CC(=NCc1cccnc1)c1c(O)n(-c2ccc(C)cc2)c(=O)[nH]c1=O	13	22	4	0.8	0.9	11
O=P(c1ccccc1)(c1ccccc1)N1CCCCC1	38	29	15	0.7	0.6	6
O=c1[nH]c(=S)n(Cc2ccco2)c(O)c1C=NCc1cccs1	59*	23	36*	0.8	0.4	8
O=c1[nH]c(=O)n(Cc2ccco2)c(O)c1C=NCc1cccs1	-7	-4	-5	1	1.1	1
COc1ccc(C2NCc3ccc4c(c3-n3cccc32)OCO4)cc1O (configuration not stated)	-6	68*	6	0.3	1.1	-4
CC(N)C(=O)c1ccco1 (configuration not stated)	9	1	7	1	0.9	11
O=c1[nH]c(=O)n(CCc2ccccc2)c(O)c1C=NCc1ccc2c(c1)OCO2	25	-26	4	1.3	0.8	4
CCCSc1nc(O)c(CC)c(=O)n1C(C)CC (configuration not stated)	17	22	-3	0.8	0.8	-2
CCCN(CC#CCO)CCC	.	.	14	.	.	7
SMILES	CYP2C9 inh	CYP2C19 inhib	PostGolgi ctrl	CYP2C19 activ	CYP2C9 act	PostGolgi yeast
Cc1ccc2c(c1)CNc1ccccc1O2	25	71*	-4	0.3	0.8	-2
Nc1ccc2c(c1)oc1ccccc12	21	22	17	0.8	0.8	5
CCC(=NCCO)c1c(O)n(-c2ccc(Cl)cc2)c(=O)[nH]c1=O	-12	4	7	1	1.1	-4
O=C(COc1ccc(Cl)cc1Cl)N1CCN(C/C=C/c2ccccc2)CC1	56*	43	66*	0.6	0.4	104*
O=C(c1cc2c(s1)CCCCCC2)N1CCC2(CC1)OCCO2	73*	97*	21	0	0.3	6
CC(C)NC(=O)Cn1cc(C(=O)c2ccccc2F)c2ccccc21	25	50*	6	0.5	0.7	-3
CCN1CCN(Cc2cc(Br)ccc2O)CC1	-33	22	0	0.8	1.3	-27
CCC(=NCc1ccc(F)cc1)c1c(O)n(C)c(=O)n(C)c1=O	67*	84*	9	0.2	0.3	19
CCCC1=C(C(=O)OCC)C2(C(=O)Nc3ccccc32)C(C#N)=C(N)O1 (configuration not stated)	12	4	-3	1	0.9	-10
O=C(COc1ccc2ccccc2c1)N1CCN(Cc2c[nH]c3ccccc23)CC1	22	19	13	0.8	0.8	3
O=C(O)CP(=O)(O)c1ccc(Cl)cc1	-6	-1	-7	1	1.1	14
CC(C)NS(=O)(=O)c1ccc(OCC(=O)N2CCN(Cc3ccc4c(c3)OCO4)CC2)c(Cl)c1	18	71*	5	0.3	0.8	-4
O=C1NCN(c2ccccc2)C12CCNCC2	-6	89*	0	0.1	1.1	-5
CSc1ccc(CNC2CN3CCC2CC3)cc1 (configuration not stated)	-2	0	4	1	1	-1
CCn1c(=O)cc(SCC(=O)N2CCC3(CC2)OCCO3)c2ccccc21	-120	39	3	0.6	2.2*	1
Cc1ccccc1Cc1c(C)nc2nc(SCC(=O)N3CCC4(CC3)OCCO4)nn2c1C	89*	47	4	0.5	0.1	-2
O=C(NCc1ccc(C(=O)N2CCC3(CC2)OCCO3)cc1)c1cccc(Br)c1	24	12	-1	0.9	0.8	8
CCOC(=O)N1CCN(C(C)C(=O)c2c[nH]c3ccccc23)CC1 (configuration not stated)	84*	92*	12	0.1	0.2	-4
COc1cc(C)c(CN2CCN(c3ccccc3)CC2)cc1C	6	56*	7	0.4	0.9	-3
CCOC(=O)c1c(C)n(Cc2ccco2)c2c1cc(O)c1ccccc12	82*	-2	11	1	0.2	5
Fc1cccc(CCNCc2ccccn2)c1	-2	14	-2	0.9	1	-4
O=C(Cc1ccccc1)OC(COCc1ccccc1)CN1CCOCC1 (configuration not stated)	44	73*	7	0.3	0.6	-7
C[C@H]1CCC[C@@H](O)CCC/C=C/c2cc(O)cc(O)c2C(=O)O1	78*	89*	8	0.1	0.2	-3

Source: PubChem BioAssay (several laboratories)
